Among all 96,000 compounds or so, about 20,000 (21%) were called active. These entries were drawn from the full list. Values without a mark were called inactive.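 Rule for the calls: active = CYP2C19 inhibition above a set limit at 5 µM in the primary screen (cut at about 50% in these data); inactive = the rest.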
Biological target: Cytochrome P450 2C19 (Homo sapiens) (UniProt P33261)
Experiment: blockers of cytochrome P450 2C19 activity – biochemical, luminescence, ADME assay, primary screen (AID 778);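 note: plate controls were negative control wells for no effect and 2.5 mM tranylcypromine positive control for full effect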
Settings: CYP2C19 Supersomes, luciferin-H EGE luminescence, 30 min; at 5 µM; active compounds read high

Sequence of Cytochrome P450 2C19 (Homo sapiens) (P33261 whole entry, looked up): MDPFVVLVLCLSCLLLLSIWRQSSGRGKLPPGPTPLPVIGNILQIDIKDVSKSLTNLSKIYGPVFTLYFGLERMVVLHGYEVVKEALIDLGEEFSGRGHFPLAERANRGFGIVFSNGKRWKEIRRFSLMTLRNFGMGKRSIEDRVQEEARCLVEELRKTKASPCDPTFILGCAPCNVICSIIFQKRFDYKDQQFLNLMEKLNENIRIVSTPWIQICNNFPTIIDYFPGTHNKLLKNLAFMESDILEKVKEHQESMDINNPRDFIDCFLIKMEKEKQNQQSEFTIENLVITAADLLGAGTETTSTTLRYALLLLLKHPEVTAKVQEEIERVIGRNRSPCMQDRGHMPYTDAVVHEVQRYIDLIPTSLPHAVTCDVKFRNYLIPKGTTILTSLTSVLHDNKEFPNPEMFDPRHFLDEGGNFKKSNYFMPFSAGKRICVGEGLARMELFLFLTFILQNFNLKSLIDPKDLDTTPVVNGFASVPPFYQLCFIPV

Compound	inhibition
COc1c(C)cccc1C(=O)Nc1cc(Cl)ccc1N1CCOCC1	20.6%
CC(C)CCNC(=O)C(C)N(C(=O)Cn1nnc(-c2ccc(F)cc2)n1)C1CCCC1 (stereo not drawn)	78.7% (active)
Cn1c(=O)c2c(nc(SCC(=O)Nc3ccccc3N3CCCCC3)n2C)n(C)c1=O	86.6% (active)
COc1ccc(CN(Cc2ccco2)S(=O)(=O)c2ccc(S(=O)(=O)N3CCCC3)cc2)cc1	38.7%
Cc1ccccc1/[N+]([O-])=C/c1ccncc1	42.4%
COCCCn1c(Cc2csc(Nc3cccc(Cl)c3)n2)nnc1SCC(=O)OC1CCCCC1	27.4%
CCN1C(=O)/C(=C2/Sc3ccccc3N2CCCS(=O)(=O)O)SC1=S	0%
Cc1cc(Cl)ccc1N1C(=O)CC(SCCC(=O)O)C1=O (stereo not drawn)	7.1%
COc1cccc(C2/C(=C(/O)c3ccc(F)cc3)C(=O)C(=O)N2CCN(C)C)c1 (stereo not drawn)	5.9%
CCOC(=O)Cn1c(N)c(C(=O)OC)sc1=S	26.8%
Cc1ccc(C2CC(c3cccc(C)c3)n3nc(N)nc3N2)cc1 (stereo not drawn)	45.1%
CN1CCN(Cc2c(O)ccc3c2oc(=O)c2ccccc23)CC1	-0.1%
O=C(CCCN1C(=O)CSc2ncccc21)N1CCN(c2cccc(C(F)(F)F)c2)CC1	34%
Cc1ccc(-n2c(C)cc(/C=N/Nc3ccc([N+](=O)[O-])cn3)c2C)c(C)c1	-0.3%
O=C(CSc1nnnn1C1CCCC1)Nc1ccc2c(c1)OCCO2	68.5% (active)
Cc1nc(SC(C)C)[nH]c(=O)c1Cc1ccccc1	38.8%
COC(=O)c1sccc1NC(=O)c1cc(OC)c(OC)c(OC)c1	5.1%
CCN(CC)CCN1C(=O)C(=O)/C(=C(/O)c2ccc(OC)c(OC)c2)C1c1ccccn1 (stereo not drawn)	-1.7%
CCN(CC(=O)NC1CCS(=O)(=O)C1)c1nc(-c2cccnc2)nc2ccccc12 (stereo not drawn)	4.6%
CC1CCCCC1NC(=O)CSc1nnc(N)s1 (stereo not drawn)	4%
O=C(CSc1nnc(-c2ccccn2)n1-c1ccccc1)Nc1ccc2c(c1)OCO2	5%
COc1cccc(C(=O)Nc2c3c(nn2-c2cccc(C)c2C)CS(=O)(=O)C3)c1OC	-2.2%
COc1ccc(COC(=O)c2n[nH]c3ccccc23)cc1F	57.1% (active)
Cc1ccc(CN2C(=O)CCC2C(=O)NCCCN2CCCCC2C)cc1 (stereo not drawn)	8.1%
CN(C(=O)CSc1nnc(N)s1)c1c(N)n(Cc2ccccc2)c(=O)[nH]c1=O	-3.1%
Cc1ccc(CS(=O)(=O)CCC(=O)NC2CC2)cc1	9.7%

Compound	inhibition
CCOc1ccccc1N(CC(=O)NC1CCCCC1)C(=O)CCCC(=O)Nc1ccccn1	68.9% (active)
CC(=O)Nc1cccc(/C(C)=N/NC(=O)c2ccccc2Cl)c1	10.9%
O=C(Nc1ccccc1)Nc1ccccc1C(=O)NCc1ccco1	79.3% (active)
CCOC(=O)N1CCN(C(=O)c2n[nH]c(=O)c3ccccc23)CC1	-2.6%
Cn1c2c(c(=O)n(C)c1=O)[C@@H]1c3c(ccc4ccccc34)OC[C@@H]1CO2	33.8%
Cc1no[n+]([O-])c1COc1ccccc1/C=C1\NC(=S)NC1=O	20.6%
CC1CCCN(C(=O)Cn2c(=O)oc3ccccc32)C1 (stereo not drawn)	26.2%
COc1ccc(OC)c(-n2cc3c(=O)n(C)c(=O)n(C)c3c2)c1	38.6%
Cc1ccc2c(CSc3nncs3)cc(=O)oc2c1	86.8% (active)
Clc1ccc(CSc2nnc(/C=C/c3ccccc3)o2)c(Cl)c1	1.6%
COc1ccccc1CNCc1cccs1	31.8%
CO/N=C(/CS(=O)(=O)c1ccc(Br)cc1)c1ccc(OC)cc1	100% (active)
COc1ccc2c(c1OC)C(=O)N(c1ncn[nH]1)C2	-17.6%
COc1ccccc1NC(=O)c1ccc(C)s1	36.8%
N=c1ccn(CC(=O)NC(N)=O)c2ccccc12	-6.6%
CCOc1ccccc1C1CC(c2ccc(Cl)cc2)Nc2nc(N)nn21 (stereo not drawn)	90.2% (active)
O=C(CC1OC(=O)c2ccccc21)NC1CCCCC1 (stereo not drawn)	-5.7%
COc1cccc(CN2C(=O)CCC2(C)C(=O)NC2CCCCCC2)c1 (stereo not drawn)	8.6%
Cc1cc(=O)n2nc(N3CCCC3C(=O)NCCCN3CC(C)CC(C)C3)sc2n1 (stereo not drawn)	2.4%
COc1cccc(NC(=O)Cc2ccc(C)cc2)c1	57.1% (active)
O=C(OCC(=O)N1CCCC1)c1ccco1	0.8%
COc1ccc(-n2c(SCC(=O)Nc3sc4c(c3C#N)CCCC4)nnc2-c2ccc(O)cc2)cc1	26.8%
COc1ccc(NC(=O)c2sccc2SCC#N)cc1	24.1%
CCN(c1ccccc1)S(=O)(=O)c1ccc(C(=O)Nc2nccs2)cc1	-4.3%
CNS(=O)(=O)c1cnccc1N1CCN(c2cccc(C)c2)CC1	78.6% (active)
Cc1nc(NC2=NC(C(=O)Nc3ccc(Cl)cc3)CC(=O)N2)nc2ccccc12 (stereo not drawn)	2.5%

Compound	inhibition
COc1ccc(S(=O)(=O)N(CCCN2CCCC2=O)Cc2cc3c(C)ccc(C)c3[nH]c2=O)cc1	38.4%
Cc1nc2ccc(S(=O)(=O)NCC(=O)NCCN3CCCCC3C)cc2s1 (stereo not drawn)	5.2%
Cc1nc(SCC(=O)Nc2cc(C)on2)c2c(C)c(C)sc2n1	9.2%
COc1cc(SC)ccc1C(=O)NCCOc1ccccc1Cl	94.9% (active)
O=C(CSc1nnc(-c2ccco2)n1CC1CCCO1)c1ccccc1 (stereo not drawn)	70.4% (active)
CCOC(=O)c1[nH]c2ccccc2c1N=C(C)N(CC)CC	-9.4%
Cc1ccc(Nc2nc(-c3sc(NC(=O)c4ccccc4)nc3C)cs2)cc1	17.1%
COc1ccc2nc(NC(=O)c3ccc(Br)s3)sc2c1	6.2%
O=C(N/N=C/C=C/c1ccccc1)C1CC1(c1ccccc1)c1ccccc1 (stereo not drawn)	-19.2%
CCCOc1ccccc1-c1nc(SCCC(=O)O)n[nH]1	-4.6%
CCS(=O)(=O)N1CCN(C(=O)c2cccs2)CC1	56.5% (active)
O=C(O)c1cscn1	-12.7%
CCCC(=O)N=c1sc2cccc(F)c2n1C	44.7%
Cc1cccc(NC(=O)c2sc3nc4c(c(-c5ccco5)c3c2N)CCC4)c1	13.8%
Cc1cc(-c2cccs2)nc(-n2cccc2)n1	4.9%
Cc1c(NC(=O)C(C)OC(=O)c2cc3c4ccccc4n(C)c3s2)c(=O)n(-c2ccccc2)n1C (stereo not drawn)	3.3%
COc1ccc(S(=O)(=O)Nc2ccc3c(c2)OCO3)cc1Cl	100% (active)
N#C/C(=C1\CCCN1)c1nc(-c2ccccc2)cs1	54.2% (active)
CCOC(=O)CCc1c(C)c(C#N)c2[nH]c3ccccc3n2c1=O	27.1%
N#C/C(=C(/O)Cc1cccc2ccccc12)c1nc2ccccc2s1	-0.2%
CCOc1ccccc1NC(=O)c1cc(S(=O)(=O)N2CCC3(CC2)OCCO3)ccc1F	9.8%
COCCn1c(CN(Cc2ccccc2)Cc2ccccc2)nc2c1c(=O)n(C)c(=O)n2C	76.4% (active)
O=C(CN1CCSCC1)N/N=C/c1ccc(F)cc1F	3.1%
CC(C)Oc1ccc(Oc2ccc(C(F)(F)F)cn2)cc1	23.2%
COC(=O)c1ccc(NC(=O)CSc2nnc(CNc3ccc(OC)cc3)n2C)cc1	29.7%
CCC(=O)Nc1ccccc1N1CCN(S(C)(=O)=O)CC1	10.6%

Compound	inhibition
CCCCc1c(O)nc2n(c1=O)CCS2	-19.9%
O=C(NCCC1=CCCCC1)C1CCN(Cc2cnn(-c3ccccc3)c2-n2cccc2)CC1	25.4%
COc1ccc(C(=O)Cc2cnn(-c3ccccc3)c2)c(O)c1	24.9%
Cc1ccc(-c2ccnc3nc(Sc4ncc(C(F)(F)F)cc4Cl)nn23)cc1	0%
O=C(C1=C(O)C(=O)N(c2ncccn2)C1c1cccs1)c1ccco1 (stereo not drawn)	1.3%
COC(=O)c1[nH]c2ccccc2c1NC(=O)CN1CCCc2ccccc21	26%
CC(C)c1ccc(C(=O)NCCCc2ccccc2)cc1	14.8%
COc1ccc(N2CCN(CCNC(=O)CCN3C(=O)COc4ccccc43)CC2)cc1	6.4%
CC(=O)c1c(N2CCOCC2)nc(=S)n(-c2cc(C)ccc2C)c1C	-10.5%
O=C(O)c1ccc(F)c(S(=O)(=O)Nc2ccccc2)c1	7.1%
COc1ccc(C2C(C#N)=C(/N=C/N3CCOCC3)OC3=C2C(=O)CC(C)(C)C3)cc1OC (stereo not drawn)	21%
Cc1cc(NC(=O)COc2ccc(Cl)cc2Cl)n(CCC#N)n1	99.1% (active)
CC(CO)N1CCS(=O)(=O)CC1 (stereo not drawn)	-1.3%
NC(=O)CSc1oc(-c2cccs2)nc1S(=O)(=O)c1ccccc1	79.2% (active)
O=C(Cn1nc(C(F)(F)F)c2c1CCC2)NCc1ccc(F)cc1	45.9%
CCN(CC)C(=O)CC1(c2ccccc2OC)CCOC(C(C)C)C1 (stereo not drawn)	73.3% (active)
CCCCN=C1N/C(=C\c2ccco2)C(=O)N1c1ccccc1	0.7%
CCN1CCCC1CNC(=O)Cn1cnc2ccc(S(=O)(=O)N3CCC(C)CC3)cc2c1=O (stereo not drawn)	-0.8%
Cc1nc2ccc(S(=O)(=O)NCC(=O)O)cc2s1	-10.3%
CCC(=O)Nc1cccc(NC(=O)c2cccnc2)c1	6.1%
Cc1cccc(Cn2c(SCCO)nc3c2c(=O)n(C)c(=O)n3C)c1	51.7% (active)
Cc1c(NC(=O)/C=C/C(=O)O)cccc1[N+](=O)[O-]	26.2%
CCCc1nc(N)nc2c1C(=O)CC(C)(C)C2	7.6%
COc1ccc(-c2nn3c(-c4ccccc4)nnc3s2)cc1OC	0.9%
COc1ccc2oc(=O)c(C(=O)N3CCN(c4ccccc4F)CC3)cc2c1	9.7%
